Measured values taken from the supplement of paper PMC10849652.
About 8,800 targets were measured; listed, in parts, are those with a hit and a random draw of the rest. About 0.5% of all pairs of compound and target were hits.

Legend:
Experiment in all cases: log2 fold change, soluble protein after heating vs DMSO (PISA); higher = thermal stabilisation; K562 lysate, 10 uM; active = over 0.2 and 3.5 SD of the protein, either way, in both replicates (recomputed)
[1] = compound: C1=CC=C(C=C1)[C@H](COC2=CC3=C(C=C2)NC(=O)N3)NC(=O)C4=CC=CN(C4=O)CC5=CC(=C(C=C5)F)F
Procedure, shortened: (§1)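 Dounce homogenisation of K562 pellets in PBS pH 7.4 with 1 mM MgCl2 produced a crude extract, used at 1 mg/mL protein. Exposure to 10 μM compound lasted 30 min, and aliquots were then heated for 3 min across 48°C-58°C, pooled and brought to 0.5% NP-40 at 4°C. The supernatant after 21,000xg for 90 min was quantified by TMTpro 16plex LC-MS/MS with channel sums equalised. Duplicate values are given as log-two fold change in thermal stability relative to solvent controls.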

[2] = compound: CC1=C(SC2=C1C(=N[C@H](C3=NN=C(N32)C)CC(=O)N)C4=CC=C(C=C4)Cl)C
Procedure, shortened: as §1

[3] = compound: CC1=C2C(=CC=C1)N=C(N(C2=O)C3=CC=CC=C3C)CN4C=NC5=C(N=CN=C54)N
Procedure, shortened: as §1

[4] = compound: Cc1sc2c(c1C)C(c1ccc(Cl)cc1)=N[C@@H](CC(=O)OC(C)(C)C)c1nnc(C)n1-2
Procedure, shortened: as §1

[5] = compound: c1ccc([C@@H]2C[C@H]2NC2CCNCC2)cc1
Procedure, shortened: as §1

Measured: log2 fold change

LPIN1 isoform 7 (UniProt Q14693)
UniProt Q14693, sequence (Q14693 whole entry, looked up): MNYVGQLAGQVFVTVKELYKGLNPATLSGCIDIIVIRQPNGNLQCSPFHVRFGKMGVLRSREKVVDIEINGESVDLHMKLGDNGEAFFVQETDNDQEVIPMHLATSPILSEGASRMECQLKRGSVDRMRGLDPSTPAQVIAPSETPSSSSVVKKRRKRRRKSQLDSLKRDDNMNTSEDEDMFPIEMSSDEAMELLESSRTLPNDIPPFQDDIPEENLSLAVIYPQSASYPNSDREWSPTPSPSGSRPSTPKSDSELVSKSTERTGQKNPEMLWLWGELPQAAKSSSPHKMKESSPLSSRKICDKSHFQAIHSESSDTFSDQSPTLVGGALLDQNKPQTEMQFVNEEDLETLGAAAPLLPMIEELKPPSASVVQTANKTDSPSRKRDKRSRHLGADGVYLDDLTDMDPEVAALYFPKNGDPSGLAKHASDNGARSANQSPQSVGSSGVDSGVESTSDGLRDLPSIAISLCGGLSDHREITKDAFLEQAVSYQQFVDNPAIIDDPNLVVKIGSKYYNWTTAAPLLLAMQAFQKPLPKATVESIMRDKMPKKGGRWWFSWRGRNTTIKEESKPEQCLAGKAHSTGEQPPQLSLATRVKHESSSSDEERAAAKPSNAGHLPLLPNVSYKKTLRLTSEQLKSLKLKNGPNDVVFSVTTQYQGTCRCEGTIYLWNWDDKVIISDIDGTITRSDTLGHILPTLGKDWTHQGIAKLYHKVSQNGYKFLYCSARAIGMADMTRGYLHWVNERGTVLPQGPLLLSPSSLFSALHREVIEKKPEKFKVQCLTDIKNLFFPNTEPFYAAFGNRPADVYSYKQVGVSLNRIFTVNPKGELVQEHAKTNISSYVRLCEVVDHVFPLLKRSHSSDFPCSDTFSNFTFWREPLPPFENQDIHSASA
inactive: [1] 0.053 | [2] -0.003 | [3] -0.053 | [4] 0.029 | [5] 0.194

MAPK14 (UniProt Q16539)
UniProt Q16539, sequence (Q16539 whole entry, looked up): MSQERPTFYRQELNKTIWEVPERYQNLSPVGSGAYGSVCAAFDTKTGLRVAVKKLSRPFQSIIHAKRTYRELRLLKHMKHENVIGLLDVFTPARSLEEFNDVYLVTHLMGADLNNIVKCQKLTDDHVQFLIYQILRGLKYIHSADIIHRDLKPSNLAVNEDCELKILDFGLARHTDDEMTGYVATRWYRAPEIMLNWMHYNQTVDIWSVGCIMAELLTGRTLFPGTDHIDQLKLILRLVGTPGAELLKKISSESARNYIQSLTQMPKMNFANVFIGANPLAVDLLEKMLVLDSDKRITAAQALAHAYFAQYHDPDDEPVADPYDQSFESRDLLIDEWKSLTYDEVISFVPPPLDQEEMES
inactive: [1] 0.007 | [2] 0.024 | [3] 0.034 | [4] -0.04 | [5] -0.015

KMT2A isoform 3 (UniProt Q03164)
inactive: [1] 0.043 | [2] 0.09 | [3] -0.009 | [4] -0.025 | [5] 0.016

MPI (UniProt P34949)
UniProt P34949, sequence (P34949 whole entry, looked up): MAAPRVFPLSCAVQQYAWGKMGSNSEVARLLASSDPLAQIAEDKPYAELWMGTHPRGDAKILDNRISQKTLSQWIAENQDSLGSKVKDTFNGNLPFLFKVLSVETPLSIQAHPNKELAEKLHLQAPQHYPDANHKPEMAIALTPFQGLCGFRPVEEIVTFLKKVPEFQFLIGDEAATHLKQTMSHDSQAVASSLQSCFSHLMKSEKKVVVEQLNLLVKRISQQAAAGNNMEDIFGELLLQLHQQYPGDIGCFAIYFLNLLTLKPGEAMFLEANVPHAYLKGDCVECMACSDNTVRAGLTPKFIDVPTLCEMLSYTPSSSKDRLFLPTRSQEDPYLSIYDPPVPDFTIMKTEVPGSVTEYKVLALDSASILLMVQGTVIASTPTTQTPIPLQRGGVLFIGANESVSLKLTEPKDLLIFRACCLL
inactive: [1] 0.023 | [2] -0.014 | [3] 0.033 | [4] -0.023 | [5] 0.083

LARS2 (UniProt Q15031)
UniProt Q15031, sequence (Q15031 whole entry, looked up): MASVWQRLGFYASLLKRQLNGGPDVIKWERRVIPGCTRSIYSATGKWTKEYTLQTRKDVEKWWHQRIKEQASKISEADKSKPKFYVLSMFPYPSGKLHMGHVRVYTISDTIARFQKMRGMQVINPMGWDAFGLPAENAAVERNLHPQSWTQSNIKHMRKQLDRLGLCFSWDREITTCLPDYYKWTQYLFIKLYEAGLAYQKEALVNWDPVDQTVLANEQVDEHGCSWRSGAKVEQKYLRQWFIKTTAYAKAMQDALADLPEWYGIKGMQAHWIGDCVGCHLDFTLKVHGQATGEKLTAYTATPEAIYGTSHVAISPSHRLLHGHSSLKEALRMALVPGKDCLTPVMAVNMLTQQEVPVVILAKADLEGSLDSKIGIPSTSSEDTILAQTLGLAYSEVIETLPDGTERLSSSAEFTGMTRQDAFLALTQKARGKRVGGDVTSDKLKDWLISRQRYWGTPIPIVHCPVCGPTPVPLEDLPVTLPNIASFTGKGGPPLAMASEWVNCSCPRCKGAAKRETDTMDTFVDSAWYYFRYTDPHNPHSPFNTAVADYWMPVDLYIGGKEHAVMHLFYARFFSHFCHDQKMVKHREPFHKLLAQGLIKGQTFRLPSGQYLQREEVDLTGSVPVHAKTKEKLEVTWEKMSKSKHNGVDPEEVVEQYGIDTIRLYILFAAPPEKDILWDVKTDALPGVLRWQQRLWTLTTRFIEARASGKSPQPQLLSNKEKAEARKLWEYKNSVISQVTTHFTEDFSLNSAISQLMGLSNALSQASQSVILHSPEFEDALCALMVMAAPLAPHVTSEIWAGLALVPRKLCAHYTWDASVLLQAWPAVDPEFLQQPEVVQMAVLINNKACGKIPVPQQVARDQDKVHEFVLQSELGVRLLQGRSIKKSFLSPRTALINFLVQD
inactive: [1] -0.07 | [2] -0.072 | [3] -0.019 | [4] 0.066 | [5] 0.064

KLC4 isoform 3 (UniProt Q9NSK0)
UniProt Q9NSK0, sequence (Q9NSK0 whole entry, looked up): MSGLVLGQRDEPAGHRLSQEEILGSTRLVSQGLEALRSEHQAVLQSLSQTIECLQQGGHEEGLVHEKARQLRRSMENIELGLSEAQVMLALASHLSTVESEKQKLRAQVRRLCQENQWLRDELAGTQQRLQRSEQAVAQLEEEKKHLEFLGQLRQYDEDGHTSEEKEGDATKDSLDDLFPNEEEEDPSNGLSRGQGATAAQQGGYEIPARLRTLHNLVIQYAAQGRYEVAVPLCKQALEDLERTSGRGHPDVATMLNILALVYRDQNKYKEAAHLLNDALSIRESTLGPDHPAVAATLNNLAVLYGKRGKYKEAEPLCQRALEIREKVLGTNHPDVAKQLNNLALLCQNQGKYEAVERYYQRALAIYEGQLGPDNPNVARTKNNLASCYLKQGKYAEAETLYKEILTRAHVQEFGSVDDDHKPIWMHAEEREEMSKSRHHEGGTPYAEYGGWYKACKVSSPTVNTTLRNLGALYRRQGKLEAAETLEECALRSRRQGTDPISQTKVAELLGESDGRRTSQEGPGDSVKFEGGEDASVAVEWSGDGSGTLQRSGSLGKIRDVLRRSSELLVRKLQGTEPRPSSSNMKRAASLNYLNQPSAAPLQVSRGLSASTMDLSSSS
inactive: [1] 0.011 | [2] 0.004 | [3] -0.003 | [4] 0.01 | [5] 0.014

MAPKAPK2 (UniProt P49137)
UniProt P49137, sequence (P49137 whole entry, looked up): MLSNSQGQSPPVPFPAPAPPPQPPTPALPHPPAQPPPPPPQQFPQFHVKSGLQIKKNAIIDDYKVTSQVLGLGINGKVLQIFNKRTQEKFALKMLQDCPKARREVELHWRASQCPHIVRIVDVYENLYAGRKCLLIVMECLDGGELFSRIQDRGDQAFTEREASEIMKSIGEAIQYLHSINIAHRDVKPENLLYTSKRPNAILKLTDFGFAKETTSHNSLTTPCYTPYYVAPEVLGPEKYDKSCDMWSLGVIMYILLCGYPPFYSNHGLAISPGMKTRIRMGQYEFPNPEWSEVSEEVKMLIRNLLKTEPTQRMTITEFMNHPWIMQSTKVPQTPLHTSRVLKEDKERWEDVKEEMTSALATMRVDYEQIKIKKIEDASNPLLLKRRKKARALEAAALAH
inactive: [1] 0.043 | [2] 0.008 | [3] -0.053 | [4] 0.004 | [5] -0.051

LUZP1 (UniProt Q86V48)
UniProt Q86V48, sequence (Q86V48 whole entry, looked up): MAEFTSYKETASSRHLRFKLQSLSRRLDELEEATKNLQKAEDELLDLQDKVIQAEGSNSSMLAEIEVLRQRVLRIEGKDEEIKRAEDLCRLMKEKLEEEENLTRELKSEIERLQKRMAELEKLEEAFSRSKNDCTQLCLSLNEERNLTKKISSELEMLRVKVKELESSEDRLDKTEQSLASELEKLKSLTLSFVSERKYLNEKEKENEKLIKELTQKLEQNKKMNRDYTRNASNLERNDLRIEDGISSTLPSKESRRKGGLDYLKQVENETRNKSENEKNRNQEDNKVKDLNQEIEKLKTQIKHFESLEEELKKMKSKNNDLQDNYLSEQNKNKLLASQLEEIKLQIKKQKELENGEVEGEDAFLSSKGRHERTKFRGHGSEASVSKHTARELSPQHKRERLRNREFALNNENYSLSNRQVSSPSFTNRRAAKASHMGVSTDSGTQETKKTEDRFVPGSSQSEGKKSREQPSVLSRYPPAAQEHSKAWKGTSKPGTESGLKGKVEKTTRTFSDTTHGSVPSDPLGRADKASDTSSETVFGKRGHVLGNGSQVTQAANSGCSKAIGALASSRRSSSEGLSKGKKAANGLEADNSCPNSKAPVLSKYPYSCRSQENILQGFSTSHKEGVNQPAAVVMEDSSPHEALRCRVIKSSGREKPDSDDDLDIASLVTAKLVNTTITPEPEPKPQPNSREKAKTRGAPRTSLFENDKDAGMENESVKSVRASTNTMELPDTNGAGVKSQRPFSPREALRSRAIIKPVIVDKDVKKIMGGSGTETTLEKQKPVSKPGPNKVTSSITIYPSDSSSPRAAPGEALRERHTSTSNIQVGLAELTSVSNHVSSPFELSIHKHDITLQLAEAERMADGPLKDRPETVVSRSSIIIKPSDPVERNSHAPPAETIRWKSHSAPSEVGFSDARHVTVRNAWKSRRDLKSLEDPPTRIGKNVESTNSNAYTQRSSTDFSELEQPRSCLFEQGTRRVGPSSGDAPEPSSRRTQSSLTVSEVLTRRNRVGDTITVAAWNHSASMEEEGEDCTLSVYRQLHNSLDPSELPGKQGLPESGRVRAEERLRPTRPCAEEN
inactive: [1] 0.039 | [2] -0.113 | [3] 0.032 | [4] 0.007 | [5] -0.056

MORF4L1 isoform 2 (UniProt Q9UBU8)
UniProt Q9UBU8, sequence (Q9UBU8 whole entry, looked up): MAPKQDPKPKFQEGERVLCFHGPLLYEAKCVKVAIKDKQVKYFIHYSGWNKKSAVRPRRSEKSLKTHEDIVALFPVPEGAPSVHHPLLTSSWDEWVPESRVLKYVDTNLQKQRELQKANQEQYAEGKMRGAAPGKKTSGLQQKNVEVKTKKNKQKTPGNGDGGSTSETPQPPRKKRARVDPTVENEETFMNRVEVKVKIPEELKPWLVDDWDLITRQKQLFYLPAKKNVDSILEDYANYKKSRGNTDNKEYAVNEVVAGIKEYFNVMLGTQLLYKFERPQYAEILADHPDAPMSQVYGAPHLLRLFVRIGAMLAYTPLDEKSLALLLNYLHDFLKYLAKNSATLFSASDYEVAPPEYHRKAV
inactive: [1] 0.012 | [2] -0.03 | [3] -0.029 | [4] -0.041 | [5] -0.035
